Screening data deposited in PubChem BioAssay by National Center for Advancing Translational Sciences (NCATS).
An excerpt weighted towards active compounds, which were near 2.8% of everything screened.
KCNH2 3.1 inh – inhibitors of human KCNH2 3.1 potassium channel isoform; U2OS KCNH2 3.1, thallium flux FluxOr; active compounds read low; activity change, % (tested at about 1.8 µM); 340,000 tested, 0.95% active;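 active means maximum activity change below -70%; inconclusive means maximum activity change from -70% to -50%; inactive means maximum activity change above -50%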;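 further: thallium influx rate constant from kinetic fluorescence after stimulation buffer; on the % scale 0 is the no-effect control and ±100 the full control effect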
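Channel expression came from 3.1 mutant virus (1.77 x 10^8 /mL) applied to suspended U2OS cells for 4 h. Flux was tracked with FluxOr dye plus Red40 quencher, and kinetic rate constants normalized to controls.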
GLS inhibitor – blocks human kidney-isoform glutaminase activity; Potency, µM (doses to about 45.5 µM), inactives show at the highest dose activity change, negative = inhibition, hits mostly inhibitors; 410,000 tested, 0.21% active; GLS enzymatic activity, qHTS titration; O94925; further: potency means the concentration at half of the fitted maximal effect; on the % scale 0 is the no-effect control and ±100 the full control effect
Target sequence (O94925 whole entry, looked up, canonical isoform): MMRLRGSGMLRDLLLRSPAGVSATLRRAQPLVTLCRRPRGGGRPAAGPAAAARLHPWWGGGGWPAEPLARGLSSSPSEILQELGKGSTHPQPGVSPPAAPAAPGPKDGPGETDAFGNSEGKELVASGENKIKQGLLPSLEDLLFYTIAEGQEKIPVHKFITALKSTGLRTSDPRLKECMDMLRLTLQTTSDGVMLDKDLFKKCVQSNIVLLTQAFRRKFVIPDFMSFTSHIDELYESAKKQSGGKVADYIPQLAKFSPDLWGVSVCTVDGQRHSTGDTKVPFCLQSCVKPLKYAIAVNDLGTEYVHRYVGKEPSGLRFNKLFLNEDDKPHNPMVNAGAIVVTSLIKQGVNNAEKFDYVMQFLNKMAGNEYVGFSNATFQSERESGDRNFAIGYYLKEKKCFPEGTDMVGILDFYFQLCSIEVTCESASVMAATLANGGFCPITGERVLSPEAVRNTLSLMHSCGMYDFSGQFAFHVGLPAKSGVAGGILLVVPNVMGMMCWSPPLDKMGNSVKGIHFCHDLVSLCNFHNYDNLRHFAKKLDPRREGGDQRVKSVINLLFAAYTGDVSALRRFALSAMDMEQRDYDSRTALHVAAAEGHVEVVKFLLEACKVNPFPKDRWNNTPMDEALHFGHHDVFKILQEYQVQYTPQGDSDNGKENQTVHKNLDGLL
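Human kidney-isoform GLS in 45 mM KH2PO4 pH 8.2, 0.02% Tween-20, with compound, started with 1mM L-Glutamine (added stock). Glutamate oxidase/HRP/Amplex red coupled fluorescence read at start and after 30 min at RT.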
hERG WT inh – KCNH2 (human, wildtype) channel inhibition; Q12809; U2OS, BacMam KCNH2, thallium flux FluxOr; active compounds read low; activity change, % at 1.84 µM; 340,000 tested, 0.37% active;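 active means maximum activity change below -70%; inconclusive means maximum activity change between -70% and -50%; inactive means maximum activity change above -50%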; further: on the % scale 0 is the no-effect control and ±100 the full control effect
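U2OS cells were transduced with wild-type KCNH2 virus (2.03 x 10^8 / mL) for 4 h at room temperature, then cultured overnight at 37 C. Thallium flux was read with FluxOr dye. Rate constants were normalized to DMSO controls.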
GLP-1R inv ag – GLP-1 receptor (human) inverse agonism. HEK293 GLP-1R CRE-luciferase, luminescence, 24 h; GLP-1R form is constitutively active. AID 624417. P43220. Potency, µM (series often up to 38.3 µM), for inactives: top-dose activity change, negative = inhibition, hits mostly inhibitors. 410,000 tested, 1.6% active; further: potency means the concentration at half of the fitted maximal effect; on the % scale 0 is the no-effect control and ±100 the full control effect; nearly all actives have a fitted effect of over 55% in size
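Inverse agonists were sought by their lowering of basal cAMP reporter luciferase output in HEK293 cells stably carrying constitutively active human GLP-1R, after 24 h compound treatment.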
HEK293 tox – cytotoxicity counter-screen for GLP-1 receptor inverse agonists; HEK293 cAMP-luciferase reporter cells, luminescence, 24 h; Potency, µM (top dose mostly 38.3 µM), for inactives: at the highest dose activity change, negative = inhibition, actives largely listed as inhibitors; 410,000 tested, 0.13% active; AID 624418;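 further: loss of luciferase light is scored as toxicity; potency means the concentration at half of the fitted maximal effect; on the % scale 0 is the no-effect control and ±100 the full control effect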
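Compound-treated cells are incubated 24 hr at 37 deg C under 5% CO2 after a 12 hour attachment period, then luciferase detection reagent is added and luminescence is measured following 12 min at room temperature; lowered signal indicates toxicity.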
GLP1R ag – GLP-1 receptor (human) agonism | Potency, µM (series often up to 45.6 µM), for inactives: top-dose activation, most hits filed as activators | HEK293 GLP-1R CRE-luciferase, luminescence, 4-6 h; cells express a hypersensitive GLP-1R form | 380,000 tested, 0.007% active | AID 624172 | P43220; further: potency means the concentration at half of the fitted maximal effect; % of control where 0% means no effect
An asterisk follows results filed as active; ? = inconclusive; · = no result given. Unless noted, the call rests on the fitted dose curve; in most records, active means well fitted curve in the direction sought with a large enough effect; inconclusive means small, poorly fitted or top-dose-only effect, or another doubt; inactive means no such curve, though single readings can be large; an effect the other way counts as inactive or inconclusive.

SMILES	KCNH2 3.1 inh	GLS inhibitor	hERG WT inh	GLP-1R inv ag	HEK293 tox	GLP1R ag
Cc1cccc(-n2ccnc2SCC(=O)N2CCCc3ccccc32)c1C	-8	7%	1	11µM*	-22%	4%
COc1cccc(O)c1CN1CCC(C(=O)Nc2ccc(Oc3cccnc3)cc2)CC1	-23	22%	-3	?	-7%	4%
O=C(O)c1ccc(Nc2nc3c(s2)CCCC3)cc1	7	0%	6	1.8µM*	-12%	-5%
Cc1cc(=O)n(CC(=O)N2CCN(c3ccccc3F)CC2)c2c1c(C)nn2C	·	-9%	·	-20%	-6%	·
COc1ccc(NC(=O)CN(C)C(=O)C(C)Sc2ccccc2)cc1 (configuration not stated)	-2	17%	-3	7%	-3%	-1%
NC(=O)CSc1nnc(Cc2ccc3c(c2)OCO3)n1C1CCCCC1	-77*	6%	0	0%	16%	10%
CCN(CC)CCN(C(=O)/C=C/c1cccs1)c1nc2ccc(OC)cc2s1	-4	-7%	13	-12%	-5%	-1%
CCOC(=O)[C@]12CCC=C1N(Cc1ccc(Cl)cc1Cl)C(=O)[C@H](CC(=O)NCc1cccc(C(F)(F)F)c1)C2	·	-9%	·	11µM*	-4%	-1%
O=C(CCc1cn(Cc2ccc(F)cc2)c2ccccc12)NCCc1ccc(Cl)cc1	·	-10%	·	-6%	-1%	·
Cc1cc(N/N=C/c2ccc(F)cc2)nc(NCc2ccccc2)n1	-100*	-4%	10	?	?	5%
O=C(c1nc(-c2ccc(Cl)cc2)n2c1CCCCC2)N1CCN(c2ccc(F)cc2)CC1	·	13%	·	10µM*	-14%	·
CNc1oc(-c2ccccc2)nc1C#N	-81*	0%	-3	39%	-10%	-1%
CSc1ccc(/C=C(/NC(=O)c2ccccc2)C(=O)NCCCn2ccnc2)cc1	?	0%	11	12%	-1%	5%
O=C(CN1C2CCCC1CC(NC(=O)c1ccco1)C2)Nc1ccccc1C(F)(F)F (configuration not stated)	-10	?	4	?	-12%	-4%
CCCCNC(=S)N/N=C/c1cccc(OCC)c1O	-2	8.9µM*	9	?	?	12%
CCOc1ccc(C(=O)Nc2cc(-c3nc4ccccc4[nH]3)ccc2C)cc1[N+](=O)[O-]	-86*	6%	-31	?	-9%	-4%
Cc1ccccc1NC(=O)Nc1ccc(C(F)(F)F)cc1	-24	10%	-7	4.5µM*	-14%	6%
N#Cc1c(NC(=O)c2ccccc2Cl)n(Cc2ccccc2)c2nc3ccccc3nc12	-6	4%	-9	?	123%	-3%
CN1CCCC2(CCCN(Cc3nc(Cc4cccc(C(F)(F)F)c4)no3)C2)C1 (configuration not stated)	-28	-16%	-14	?	-16%	-4%
CCc1c(C)nc2[nH]nc(-c3ccccc3C)n2c1=O	-193*	-2%	-1	2%	-24%	-25%
CCOC(=O)c1noc2ncnc(N3CCN(c4cccc(C(F)(F)F)c4)CC3)c12	·	7%	·	?	4%	·
O=C(Nc1ccccn1)c1onc2c1CCCC2	10	2%	0	2.5µM*	20%	-32%
Cc1ccsc1CN(C)CC(=O)Nc1cccc(S(=O)(=O)N(C)c2ccccc2)c1	1	6%	5	8.9µM*	1%	-24%
CCC(CC)C(=O)N1CCc2cc(OC)c(OC)cc2C1COc1ccccc1OC (configuration not stated)	·	4%	·	?	0%	23%
CC1CCN(C(=S)c2cn(Cc3ccc(F)cc3)c3ccccc23)CC1	3	-4%	-13	7.1µM*	-17%	-1%
